One experiment has as its system KB-3-1. Kind of experiment: Cytotoxic Profiling of Annotated Libraries Using Quantitative High-Throughput Screening (AID 1296008). Note: % is set by controls: 0 for no effect and ±100 for the full control effect. Conditions: Five cell lines viability, CellTiter-Glo ATP luminescence, 48-72 h; max response: hits give low values. An outline of the steps: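 Cytotoxicity was measured as CellTiter-Glo ATP luminescence, read after 10 min at room temperature. Compound treatment of the cells lasted 48 or 72 hr at 37 degrees Celsius in a qHTS format.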
A general note: Cellular ATP, detected with luciferase, serves as a proxy for viable cell number.

The next experiment has as its system ICS. Kind of experiment: qHTS profiling for inhibitors of Plasmodium falciparum proliferation (AID 504749). Note: potency is the fitted concentration of half-maximal effect. The following applies: P. falciparum in erythrocytes, SYBR Green DNA, 72 h; series mostly up to 28.7 µM. Put shortly: (§1)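 Infected RBCs, 0.3% parasitemia/2.5% Hct final; cpd 72 h, 37 C, 5% CO2; lysis buffer with saponin/triton/SYBR Green I, o/n RT dark; FI 485/535; norm. to artemisinin (0.29 uM) and DMSO.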

In a further experiment the test system is JCK. Described as above. Conditions: P. falciparum in erythrocytes, SYBR Green DNA, 72 h; series mostly up to 28.7 µM. An outline of the steps:
as §1

The subject of a further experiment is N140. The experiment is described as above. Conditions: P. falciparum in erythrocytes, SYBR Green DNA, 72 h; series mostly up to 28.7 µM. Put shortly:
as §1

A further experiment relates to P93_24. The experiment is described as above. Conditions: P. falciparum in erythrocytes, SYBR Green DNA, 72 h; series mostly up to 28.7 µM. Put shortly:
as §1

A further experiment concerns P94_40. The experiment is described as above. The following applies: P. falciparum in erythrocytes, SYBR Green DNA, 72 h; series mostly up to 28.7 µM. An outline of the steps:
as §1

The next experiment relates to PAD. The description is as above. Conditions: P. falciparum in erythrocytes, SYBR Green DNA, 72 h; series mostly up to 28.7 µM. An outline of the steps: as §1
For the next experiment, the system named is PC15. The experiment is described as above. The following applies: P. falciparum in erythrocytes, SYBR Green DNA, 72 h; series mostly up to 28.7 µM. Put shortly: as §1
The subject of the next experiment is PC26. The experiment is described as above. The following applies: P. falciparum in erythrocytes, SYBR Green DNA, 72 h; series mostly up to 28.7 µM. Put shortly:
as §1

The next experiment deals with PC49. Described as above. Conditions: P. falciparum in erythrocytes, SYBR Green DNA, 72 h; series mostly up to 28.7 µM. Put shortly: as §1
A further experiment has as its system SC27B. Described as above. The following applies: P. falciparum in erythrocytes, SYBR Green DNA, 72 h; series mostly up to 28.7 µM. Put shortly: as §1
For the next experiment, the system named is TAB109. The description is as above. Conditions: P. falciparum in erythrocytes, SYBR Green DNA, 72 h; series mostly up to 28.7 µM. Put shortly: as §1
In another experiment the test system is TAB113. The description is as above. Conditions: P. falciparum in erythrocytes, SYBR Green DNA, 72 h; series mostly up to 28.7 µM. An outline of the steps: as §1
Another experiment relates to TAB165. The experiment is described as above. Conditions: P. falciparum in erythrocytes, SYBR Green DNA, 72 h; series mostly up to 28.7 µM. An outline of the steps:
as §1

Records with an inconclusive call do not appear. Values without a mark were called inactive. Active and inactive are the calls of the source. Calls come from the whole dose curve; as a rule, active = well fitted inhibition curve with a large enough effect; inconclusive = small, poorly fitted or top-dose-only effect; inactive = flat fitted curve, though single readings scatter.
Note: nearly all actives have a fitted effect of over 60% in size.

With `C[S+](C)CCC(N)C(=O)O` (stereo unspecified), the max response in the experiment with KB-3-1 is 3.56%.

`NC(N)=NCC1COC2(CCCCC2)O1` (stereo unspecified): the max response with KB-3-1 is 1.43%.

Regarding `Cc1cccc(C)c1Nc1ncccc1C(=O)O`, in the experiment on KB-3-1, the max response is -0.608%.

In the case of `OCCN1CCN(CC/C=C2/c3ccccc3Sc3ccc(Cl)cc32)CC1`, the max response in the experiment on KB-3-1 was 6.68%.

With `CO/N=C(\C(=O)N[C@@H]1C(=O)N2C(C(=O)O)=C(C[N+]3(C)CCCC3)CS[C@H]12)c1csc(N)n1`, the max response with KB-3-1 is 2.85%.

As to `c1ccc2cc(C3=NCCN3)ccc2c1`, the max response in the experiment on KB-3-1 was -9.97%.

Regarding `CCC(Oc1ccccc1)C(=O)N[C@@H]1C(=O)N2[C@@H]1SC(C)(C)[C@@H]2C(=O)O` (stereo partly specified), the max response with KB-3-1 was 9.51%.

Turning to `NC(=O)OC[C@@H]1[C@H](NC(=O)/C(=N\OCC(=O)O)c2csc(N)n2)C(=O)N1S(=O)(=O)O`, the max response with KB-3-1 was -1.39%.

As for `C[C@]12CC[C@@H]3c4ccc(O)cc4CC[C@H]3[C@@H]1CC[C@@H]2OP(=O)(O)O`, in the experiment on KB-3-1, the max response is -26.5%.

As for `NC[C@H]1O[C@H](O[C@H]2[C@H](O)[C@@H](O[C@H]3O[C@H](CO)[C@@H](O)[C@H](N)[C@H]3O)[C@H](N)C[C@@H]2N)[C@H](O)[C@@H](O)[C@@H]1O`, in the experiment with KB-3-1, the max response was 14.5%.

On to `CCC(=O)OC(OP(=O)(CCCCc1ccccc1)CC(=O)N1C[C@H](C2CCCCC2)C[C@H]1C(=O)O)C(C)C` (stereo partly specified), for which the max response in the experiment with KB-3-1 is 3.39%.

H-RKDVY-OH: in the experiment on KB-3-1, the max response is -14.8%.

As for `C[C@@H]1O[C@@H](OC[C@H]2O[C@@H](Oc3c(-c4ccc(OCCO)c(OCCO)c4)oc4cc(OCCO)cc(O)c4c3=O)[C@H](O)[C@@H](O)[C@@H]2O)[C@H](O)[C@H](O)[C@H]1O`, the max response in the experiment with KB-3-1 was -2.8%.

As for `CC1(C)S[C@@H]2[C@H](N3C(=O)C(c4ccccc4)NC3(C)C)C(=O)N2[C@H]1C(=O)O` (stereo partly specified), the max response with KB-3-1 is 3.76%.

`CC(C)[C@@H](N)C(=O)O`: the Potency result in the experiment with ICS, with JCK, with N140, in the experiment with P93_24, with P94_40 and with PAD was “inactive” throughout. Besides, the Potency result in the experiment on PC15, in the experiment with PC26, in the experiment with PC49, in the experiment on SC27B, with TAB109 and in the experiment on TAB113 was “inactive” each time. Besides, the Potency result in the experiment with TAB165 is “inactive”. Besides, the max response with KB-3-1 was -13.9%.

Turning to `NC(=O)c1ccc[n+]([C@@H]2O[C@H](COP(=O)([O-])OP(=O)(O)OC[C@H]3O[C@@H](n4cnc5c(N)ncnc54)[C@H](O)[C@@H]3O)[C@@H](O)[C@H]2O)c1`, the max response in the experiment with KB-3-1 is -2.72%.

`CCCCC(=O)O[C@H]1CC[C@H]2[C@@H]3CCc4cc(O)ccc4[C@H]3CC[C@]12C`: the max response in the experiment on KB-3-1 was 0.0537%.

Turning to `CN1CCN(C(c2ccccc2)c2ccc(Cl)cc2)CC1` (stereo unspecified), in the experiment with KB-3-1, the max response is 0.99%.

Take `CO/N=C(\C(=O)N[C@@H]1C(=O)N2C(C(=O)[O-])=C(C[n+]3ccc(N)n3CCO)CS[C@H]12)c1csc(N)n1`: the max response in the experiment on KB-3-1 was 5.24%.

With `C=Cc1c(C)c2cc3nc(cc4[nH]c(cc5nc(cc1[nH]2)C(C)=C5CCC(=O)OC)c(CCC(=O)O)c4C)[C@@]1(C)C3=CC=C(C(=O)OC)[C@H]1C(=O)OC`, the max response with KB-3-1 is -15.7%.

Turning to `CCCCCc1ccc(C)cc1O`, the Potency with ICS was 7.08 µM (active). Moreover, the Potency entry with JCK, with N140, in the experiment with P93_24, in the experiment with P94_40, in the experiment on PAD and in the experiment on PC15 was “inactive” throughout. For the same molecule, the Potency result in the experiment with PC26, with PC49, in the experiment with SC27B, in the experiment with TAB109 and in the experiment on TAB113 was “inactive” each time. Further, in the experiment with KB-3-1, the max response was -0.225%.

In the case of `CC(C)CN(C[C@@H](OP(=O)(O)O)[C@H](Cc1ccccc1)NC(=O)O[C@H]1CCOC1)S(=O)(=O)c1ccc(N)cc1`, the max response with KB-3-1 was 1.96%.

Turning to `C=C1c2c(Cl)ccc(O)c2C(O)=C2C(=O)[C@]3(O)C(O)=C(C(N)=O)C(=O)[C@@H](N(C)C)[C@@H]3[C@@H](O)[C@H]12`, the max response in the experiment with KB-3-1 was 7.79%.

In the case of `CC1=C[C@H](O)CC(C)(C)[C@H]1/C=C/C(C)=C/C=C/C(C)=C/C=C/C=C(C)/C=C/C=C(C)/C=C/C1=C(C)C[C@@H](O)CC1(C)C`, the max response with KB-3-1 is -11%.

Consider `NC(Cc1ccccc1)C(=O)O` (stereo unspecified), for which the max response in the experiment on KB-3-1 was 4.99%.

For the molecule `CNCC(=O)N[C@@H](CCCN=C(N)N)C(=O)N[C@H](C(=O)N[C@@H](Cc1ccc(O)cc1)C(=O)N[C@H](C(=O)N[C@@H](Cc1cnc[nH]1)C(=O)N1CCC[C@H]1C(=O)N[C@@H](C)C(=O)O)C(C)C)C(C)C`, the max response in the experiment on KB-3-1 was 1.41%.

Consider `COC(=O)c1ccccc1O`, for which the Potency entry in the experiment on ICS, in the experiment on JCK, in the experiment on N140, with P93_24, in the experiment on P94_40 and in the experiment with PAD was “inactive” each time. Also, the Potency entry in the experiment with PC15, with PC26, in the experiment on PC49, in the experiment on SC27B, with TAB109 and in the experiment with TAB113 was “inactive” each time. In addition, the Potency entry in the experiment with TAB165 was “inactive”. The max response in the experiment on KB-3-1 is -4.17%.

On to `CCCCC/C=C\CCC(=O)N[C@H]1[C@H](Oc2c3cc4cc2Oc2ccc(cc2Cl)[C@@H](O[C@@H]2O[C@H](CO)[C@@H](O)[C@H](O)[C@H]2NC(C)=O)[C@@H]2NC(=O)[C@H](NC(=O)[C@@H]4NC(=O)[C@H]4NC(=O)[C@@H](Cc5ccc(c(Cl)c5)O3)NC(=O)[C@H](N)c3ccc(O)c(c3)Oc3cc(O)cc4c3)c3ccc(O)c(c3)-c3c(O[C@H]4O[C@H](CO)[C@@H](O)[C@H](O)[C@@H]4O)cc(O)cc3[C@@H](C(=O)O)NC2=O)O[C@H](CO)[C@@H](O)[C@@H]1O`, for which the max response in the experiment on KB-3-1 is -12.7%.

As for `CC(C)N1CCN(c2ccc(OC[C@H]3CO[C@](Cn4cncn4)(c4ccc(Cl)cc4Cl)O3)cc2)CC1`, the max response in the experiment with KB-3-1 is 0.302%.

For the molecule `CC(C)(C)C(=O)OCC(=O)[C@H]1CC[C@H]2[C@@H]3CCC4=CC(=O)CC[C@]4(C)[C@H]3CC[C@]12C`, the max response in the experiment with KB-3-1 was -9.73%.

Turning to `F[Si-2](F)(F)(F)(F)F`, the Potency result with ICS, in the experiment with JCK, with N140, in the experiment with P93_24, with P94_40 and with PAD was “inactive” in each case. In addition, the Potency entry in the experiment with PC15, in the experiment on PC26, in the experiment on PC49, in the experiment with SC27B, with TAB109 and in the experiment on TAB113 was “inactive” each time. The Potency entry with TAB165 is “inactive”. The max response in the experiment on KB-3-1 was 6.45%.

As for `Cc1cccc(C)c1NC(=O)C1CCCCN1C` (stereo unspecified), the Potency entry in the experiment with ICS, in the experiment with JCK, in the experiment with N140, in the experiment on P93_24, in the experiment with P94_40 and in the experiment on PAD was “inactive” in each case. Further, the Potency entry in the experiment with PC15, with PC26, in the experiment on PC49, with SC27B, in the experiment on TAB109 and in the experiment with TAB113 was “inactive” throughout. Also, the Potency result in the experiment with TAB165 was “inactive”. The max response in the experiment on KB-3-1 is -1.09%.

Source of the values: PubChem BioAssay (NCATS).
